Data reported in PubChem BioAssay AID602440 (Sanford-Burnham Center for Chemical Genomics, 2012).
Out of some 360,000 compounds screened, about 2,300 (0.64%) were called active. Rule as the data show it: active = inhibition mostly above about 40% (no sharp cut-off); inactive = mostly below about 27%. Shown is part of a subset that was picked to be rich in actives.

These molecules were tested against Sentrin-specific protease 8 (Homo sapiens) (UniProt Q96LD8) (assay: human SENP8 protease inhibitors, primary screen, biochemical, fluorescence, Nedd8 protein substrate, uHTS (AID 602440)). Conditions: recombinant SENP8, Nedd8 substrate fluorescence; at 20 µM; stronger effect = higher value.
Sequence of Sentrin-specific protease 8 (Homo sapiens) (Q96LD8 whole entry, looked up): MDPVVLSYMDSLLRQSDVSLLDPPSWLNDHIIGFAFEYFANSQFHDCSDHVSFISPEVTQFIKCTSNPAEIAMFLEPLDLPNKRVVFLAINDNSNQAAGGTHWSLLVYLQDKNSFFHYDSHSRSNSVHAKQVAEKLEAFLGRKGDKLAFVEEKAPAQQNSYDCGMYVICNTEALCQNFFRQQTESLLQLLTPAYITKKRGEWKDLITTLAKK

Row | SMILES | inhibition
1 | CCOC(=O)C(=O)Nc1nc(-c2ccccc2)c(CC)s1 | 16.8% (inactive)
2 | CC(C)(C)NC(=O)NC(=O)COC(=O)C1(C)CC1(Cl)Cl (centres undefined) | 12.9% (inactive)
3 | CCOc1ccc(C(=O)CCN2CCOCC2)cc1 | 5.4% (inactive)
4 | CCn1c(=O)cc(SCC(=O)NCCC2=CCCCC2)c2ccccc21 | -40.2% (inactive)
5 | COc1cccc(NC(=O)CN(C)CC(=O)c2c(N)n(Cc3ccccc3)c(=O)n(C)c2=O)c1 | 0.5% (inactive)
6 | O=C(c1ccc(S(=O)(=O)NCc2ccco2)cc1)N1CCN(c2ccccc2)CC1 | 17.9% (inactive)
7 | CC(C)CCNC(=O)C1CCC(CNc2c(N3CCC(C)CC3)c(=O)c2=O)CC1 (centres undefined) | 42.8% (active)
8 | Cc1cc(N2C(=O)C(=O)/C(=C(/O)c3ccc(Cl)cc3)C2c2cccc(Br)c2)no1 (centres undefined) | -138% (inactive)
9 | Cc1ccc(S(=O)(=O)n2oc(=O)c(C3CCCCC3)c2N)cc1 | 7.6% (inactive)
10 | CN1CCN(/N=C2/C(=O)Nc3ccc([N+](=O)[O-])cc32)CC1 | 23.5% (inactive)
11 | Cc1n[nH]c(C)c1S(=O)(=O)N1CCCC(C(=O)Nc2ccc(Br)cc2)C1 (centres undefined) | 13.4% (inactive)
12 | CCN1C(=O)C(CC(=O)Nc2cc(C)ccc2C)SC1=Nc1ccc(S(N)(=O)=O)cc1 (centres undefined) | 13.6% (inactive)
13 | Cc1ccc(N(Cc2ccccc2O)C(=O)c2ccccc2F)cc1 | 43.7% (active)
14 | Nc1ncnc2c1ncn2[C@@H]1O[C@H](C(=O)N2CCCN(Cc3ccccc3F)CC2)[C@@H](O)[C@H]1O | 18.2% (inactive)
15 | CC(C)c1cc(Cn2c3ccccc3c(=O)n2C(C)Cn2cc(C3CC3)nn2)on1 (centres undefined) | -395% (inactive)
16 | CC(=O)Nc1ccc(S(=O)(=O)N2CCC(NC(=O)c3ccccc3)CC2)cc1 | 9% (inactive)
17 | O=C(NC1CCN(S(=O)(=O)c2ccc(F)cc2)CC1)c1ccccc1 | 15.3% (inactive)
18 | CC1CCN(c2ccc(C(=O)NCc3ccc4c(c3)OCO4)cc2[N+](=O)[O-])CC1 | 20.8% (inactive)
19 | O=c1[nH]c2ccccc2s1 | 44.5% (active)
20 | CCOC(=O)c1sc2nc(C)nc(Nc3ccc(OC)c(OC)c3)c2c1C | -82.2% (inactive)
21 | O=C(NCCNc1ccccc1[N+](=O)[O-])c1ccccc1F | 19.2% (inactive)
22 | Cc1cccc2nc(CNc3ccc(F)cc3)cn12 | -86.7% (inactive)
23 | COc1ccc(NC(=O)CSc2nnnn2-c2cccc(OC)c2)cc1 | 10.5% (inactive)
24 | CC(=O)N1CCN(S(=O)(=O)c2cccc(C(=O)NC3CCC(C)CC3)c2)CC1 (centres undefined) | 43.9% (active)
25 | CC(=O)NNc1cc(=O)c2c(=O)n(C)c(=O)n(C)c2[nH]1 | 15.9% (inactive)
26 | CN1/C(=c2/s/c(=C3/C(=O)N(c4ccccc4)NC3=Nc3ccccc3)n(C)c2=O)C(C)(C)c2ccccc21 | 54.8% (active)
27 | CN(C)C(=O)c1cccc(-c2cnc3c(NC=O)cc(-c4ccc(C(=O)N5CCOCC5)cc4)cn23)c1 | -177% (inactive)

Row | SMILES | inhibition
28 | O=S(=O)(Nc1ccc(-n2cnnn2)cc1)c1ccc(Cl)cc1 | 5.5% (inactive)
29 | COc1ccccc1CNC(=O)COC(=O)c1sc(C)nc1C | 17.6% (inactive)
30 | CN(C(=O)c1cccc(NC(=O)Cc2ccc([N+](=O)[O-])cc2)c1)C1CCC1 | 19.5% (inactive)
31 | CN1CCn2cnc(C(=O)NCC(=O)OC(C)(C)C)c2C1=O | 14.9% (inactive)
32 | COc1ccc(N(CC(=O)Nc2ccc(C)cc2C)S(=O)(=O)c2ccccc2[N+](=O)[O-])c(OC)c1 | 10.2% (inactive)
33 | O=C(CN1CCN(c2ccc(O)cc2)CC1)Nc1ccc(-c2ccccc2)cc1 | 23.2% (inactive)
34 | N#Cc1ccc(C(C(=O)NCc2ccccc2)n2c(=O)c(-c3ccco3)nc3ccccc32)cc1 (centres undefined) | -432% (inactive)
35 | CCCNC(=O)CCn1cc(-c2ccc(OC)cc2)nc1CCN | -0.4% (inactive)
36 | Cc1ccc(C(=O)N/N=C\c2cc(Br)c(Br)o2)cn1 | 58.6% (active)
37 | CCCCN1CC(C)(C)[C@H](CC(=O)Nc2ccc(Br)cc2)C1=O | 15.8% (inactive)
38 | CCCCOc1ccc(C(=O)NCC(=O)OCC(=O)N2CCN(S(=O)(=O)c3ccc(C)cc3C)CC2)cc1 | 7.7% (inactive)
39 | CCOc1ccc(NCCC(=O)c2ccc3c(c2)OCO3)cc1 | 37.1% (active)
40 | CCn1c(C)nc2c1C(=O)c1ccccc1C2=O | 53.2% (active)
41 | COC(=O)c1ccc(C2C3=C(Nc4nnnn42)c2ccccc2OC3)cc1 (centres undefined) | -273% (inactive)
42 | CN1CCN(S(=O)(=O)c2ccc(N3CCN(c4ccccc4O)CC3)c([N+](=O)[O-])c2)CC1 | 39.2% (active)
43 | COC(=O)c1ccc2c(=O)n(CCN3CCOCC3)c(SCC(=O)Nc3cccc(OC)c3)nc2c1 | 14.9% (inactive)
44 | O=C(CN(C(=O)c1nsc(Cl)c1Cl)c1cccc(F)c1)NC1CCCC1 | 4.4% (inactive)
45 | COc1ccc(OC)c(NC(=O)c2cccc(S(=O)(=O)N3CCN(C(C)=O)CC3)c2)c1 | 13.3% (inactive)
46 | COc1ccc(C(C(=O)NC2CCCCC2)N(C(=O)Cc2c[nH]c3ccccc23)c2ccccc2)cc1OC (centres undefined) | -12.6% (inactive)
47 | O=C1CCCC(O)=C1N=Nc1ccc2ncsc2c1 | 7.1% (inactive)
48 | Cc1ccccc1C(=O)NNC(=O)CN1C(=O)c2ccccc2C1=O | 21.1% (inactive)
49 | C[C@H](NC(=O)c1ccccc1Cl)C(=O)OCC(=O)N1CCN(c2ccccc2)CC1 | 12.8% (inactive)
50 | O=[N+]([O-])c1ccc(COc2ccccc2CN2CCOCC2)cc1 | -0.2% (inactive)
51 | Cc1nc2ccccc2n1C(=O)N1CCOCC1 | 11.5% (inactive)
52 | O=c1[nH]n2c(=O)c3c([nH]c2c1N=Nc1ccccc1)CCC3 | 46.3% (active)
53 | COc1cc(OC)cc(C(=O)NCC(=O)OCc2csc(-c3ccccc3)n2)c1 | 15.3% (inactive)
54 | Cc1ccc(NC(=O)CCN2C(=O)c3ccccc3C2=O)cc1C | 14.4% (inactive)
